Screening data (PubChem)
SF1 inhibitor: SF-1 (human) inhibition; CHO-K1 Gal4-SF-1 LBD luciferase reporter; inhibition, % at 10 µM; 65,000 tested, 0.55% active;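 active = inhibition above the mean inhibition of all tested compounds plus 3 SD, cut at about 48% in these data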;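 note: 0% = SF-1 transfected cells with DMSO and 100% = mock-transfected cells lacking SF-1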
Target sequence (Q13285 whole entry, looked up, the tested form may be a part): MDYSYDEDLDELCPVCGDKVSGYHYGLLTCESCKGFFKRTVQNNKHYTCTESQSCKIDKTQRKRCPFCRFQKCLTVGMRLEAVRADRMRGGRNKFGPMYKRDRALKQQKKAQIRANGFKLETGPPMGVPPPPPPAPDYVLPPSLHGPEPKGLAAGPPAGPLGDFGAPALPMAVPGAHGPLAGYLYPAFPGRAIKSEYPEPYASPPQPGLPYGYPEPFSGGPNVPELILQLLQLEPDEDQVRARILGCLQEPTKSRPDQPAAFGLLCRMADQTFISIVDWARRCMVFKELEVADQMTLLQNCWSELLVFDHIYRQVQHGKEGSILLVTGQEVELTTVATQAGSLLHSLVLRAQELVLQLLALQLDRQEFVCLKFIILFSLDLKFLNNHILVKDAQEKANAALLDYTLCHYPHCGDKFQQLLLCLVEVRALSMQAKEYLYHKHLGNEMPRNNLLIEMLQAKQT
* marks the source's active call; other numbers are inactive results. The sample as a whole holds a higher share of hits than the screen did.

SMILES | SF1 inhibitor
CCSc1nnc(NC(=O)c2cc3c(s2)CCCC3)s1 | -52
O=C(c1ccc(F)cc1F)N(Cc1ccccn1)Cc1ccco1 | -1
O=C(OCC(=O)N1CCCCCC1)c1cccs1 | -55
CC(=O)CC1(O)C(=O)N(CN2CCN(c3ccccc3)CC2)c2ccccc21 (stereo not given) | 0
Clc1ccc(-n2ncc3c(N4CCCCCC4)ncnc32)cc1 | 76*
O=C(Nc1ccc(SC(F)F)cc1)c1ccc2nccnc2c1 | 18
Cc1nn(-c2ccccc2)c2sc(C(=O)OC3CCOC3=O)cc12 (stereo not given) | 16
CCOc1ccccc1C(=O)N1CCN(c2cccc(Cl)c2)CC1 | 55*
O=c1oc2ccccc2c(N2CCCCC2)c1CN1CCCCC1 | 8
O=C(CSc1nc2cc(Cl)ccc2o1)c1cccs1 | -18
COCCn1c(C2CCCCC2)nc2sc3ccccc3c(=O)c2c1=O | -2
CC(C)(C)n1ncc2c(=O)n(CC(=O)NCc3ccccc3Cl)cnc21 | -74
Cc1cc(-n2c(C)cc(C(=O)CSc3ncnc4ccccc34)c2C)no1 | 71*
CC(OC(=O)CNC(=O)c1ccc2c(c1)OCO2)C(=O)NCCC1=CCCCC1 (stereo not given) | 0
COc1cccc(NC(=O)c2nc3ncccn3n2)c1 | -10
Cc1cc(C)nc(-n2nc(C)cc2Nc2ccccc2)n1 | 20
CCOC(=O)C1=C(C)N(C)C(C)=C(C(=O)OCC)C1c1cccnc1 | -16
CC1CCN(CCCNC(=O)c2ccc(CS(=O)(=O)Cc3ccccc3F)o2)CC1 | -8
COC(=O)c1ccc(C(c2c(N)n(Cc3ccccc3)c(=O)n(C)c2=O)N2CCOCC2)cc1 (stereo not given) | 0
Cn1c(NC(=O)c2ccccc2F)cc(=O)n(C)c1=O | -17
COc1cc(/C=N/O)ccc1OCc1ccc(C(=O)O)cc1 | 91*
COc1cc(-c2nnc3sc(-c4cccnc4)nn23)cc(OC)c1OC | 18
Oc1c(CN2CCCCC2)cc(COCc2ccccc2)c2cccnc12 | 89*
O=c1[nH]c(N2CCOCC2)nc2ncn(Cc3ccccc3)c12 | 17
CS(=O)(=O)c1ccc2nc(NC(=O)c3ccco3)sc2c1 | -74
SMILES | SF1 inhibitor
O=C(Nc1cccc(C(F)(F)F)c1)C1CCN(S(=O)(=O)c2cnc[nH]2)CC1 | 2
COC(=O)c1[nH]c2ccccc2c1NC(=O)CN1CCN(c2cccc(Cl)c2)CC1 | -20
Cc1cc(C)n2nnnc2c1C#N | -5
CCOC(=O)c1sc(NC(=O)c2cc3c(C)nn(-c4ccccc4)c3s2)nc1C | 8
O=C(/C=C\Nc1ccccn1)c1ccc(Cl)cc1 | 64*
CCOC(=O)CSc1nc(-c2ccc3c(c2)OCO3)ccc1C#N | -64
COc1ccc(CNc2nc3c(c(=O)n(Cc4ccc(F)cc4)c(=O)n3C)n2C)cc1 | 5
CCN(CC)CCn1c(NCc2cccc(OC)c2)nc2ccccc21 | 3
O=C(NCc1ccccn1)c1ccc2ccccc2n1 | -4
COc1cc(-c2nnc3sc(-c4cccs4)nn23)cc(OC)c1OC | 16
c1ccc(OCCSc2nnnn2-c2ccccc2)cc1 | -63
Cc1ccccc1C(=O)Nc1ccc(Br)cn1 | -82
Cc1nc(-c2ccccc2)sc1C(N)=O | 3
O=C(CN1C(=O)CSC1=O)Nc1ccc(F)c(F)c1F | 4
N#Cc1c(N2CCCC2)nc(N)c2c(N)nc(N3CCCC3)cc12 | -50
Cc1cccc(-n2ncc3c(NCc4ccco4)ncnc32)c1 | -93
O=C1c2ccccc2C(=O)N1CCCSc1nc2ccccc2o1 | 2
COc1cc(C2C(C#N)=C(N)Oc3cc(N)ccc32)cc(OC)c1OC (stereo not given) | 63*
COc1ccc(Cn2c(C3CC3)nc3ccc(NC(=O)c4ccco4)cc3c2=O)cc1 | -59
CCn1cc(Br)c(C(=O)Nc2ccc(F)c(Cl)c2)n1 | -35
COC(=O)c1ccc2c(=O)n(CCN3CCOCC3)c(SCC(=O)NC3CCCCC3)nc2c1 | -8
Clc1ccc(-c2nc(-c3ccccn3)no2)cc1Cl | 51*
CCCN1C(=O)SC(CC(=O)Nc2ccc(Br)cc2)C1=O (stereo not given) | 1
C(=N\n1cnnc1)/c1cn(Cc2ccccc2)c2ccccc12 | 6
COc1ccc(-c2c(C)n([O-])c3c([n+]2=O)CCC3)cc1OC | -4
SMILES | SF1 inhibitor
COc1cc(NS(=O)(=O)c2ccc(C)cc2C)cc(OC)c1OC | 62*
CCOc1ccc(-n2cc(C(=O)N3CCN(C)CC3)c3cc(OC)c(OC)cc3c2=O)cc1 | -3
O=C(Nc1ccccc1F)c1ccncc1 | 5
O=C(OCC(=O)N1CCOCC1)C(c1ccccc1)c1ccccc1 | -3
COC(=O)C(Cc1ccc(O)cc1)NC(=O)c1ccccc1OC (stereo not given) | -3
Cc1oc(-c2ccc3c(c2)OCCO3)cc1C(=O)O | 81*
O=C(NCc1ccc(F)cc1)c1noc2c1CCCC2 | 3
Cc1ccc(OCc2nc(-c3ccccc3)no2)c(C)c1 | -59
O=C(Nc1nc(-c2ccccn2)cs1)c1ccc(S(=O)(=O)N2CCCCC2)cc1 | 64*
Cc1c(C(=O)N2CCCC2)oc2c1-c1[nH]ncc1CC2 | 7
C/C(N)=C(/C#N)C(=O)COC(=O)c1cc(C)n(-c2ccc(F)cc2)c1C | -65
CCN(C)c1ccc(/C=N\n2nnnc2N)cc1 | -87
CC(=O)Nc1cccc(NC(=O)c2cc3ccccc3o2)c1 | -87
Cn1cc(/C=N/n2cnc3scc(-c4ccc(Cl)cc4)c3c2=O)c2ccccc21 | 81*
CCOc1cccc(C(=O)Nc2cccc(-c3nnc(-c4ccc(C)cc4)o3)c2)c1 | 11
Cn1c(SCc2ccc(F)cc2)nnc1-c1cccs1 | -51
COc1ccc2[nH]c(=O)c(CN(C(=O)C3CCCO3)c3cccc(C)c3)cc2c1 (stereo not given) | 5
COc1cc(NS(=O)(=O)c2ccc(C)cc2)c2ncccc2c1 | 94*
Cc1cc(/C=N/n2cnnc2)c(C)n1-c1ccc(OCc2ccc(F)cc2)cc1 | 86*
CCN(c1ccccc1)c1ncnc2c1cnn2-c1ccccc1 | -59
O=C(NCc1nnc(SCC(=O)N2CCC(Cc3ccccc3)CC2)o1)c1ccccc1F | -2
COc1cccc2c(=O)n(CC(=O)N3CCCc4ccccc43)ccc12 | -10
CN(C)S(=O)(=O)c1ccc(C(=O)N2CCC(c3nc4ccccc4o3)CC2)cc1 | -6
CSC1=C(C#N)C(C)C2=C(CC(C)(C)CC2=O)N1 (stereo not given) | -3
Cc1cc(C(=O)CNCc2ccco2)c(C)n1-c1ccc(F)cc1 | -53
SMILES | SF1 inhibitor
O=C(Nc1nccs1)c1ccc(NC(=O)c2ccco2)cc1 | -56
COc1cc(C2NC(=O)NC(O)(C(F)(F)F)C2C(C)=O)cc(OC)c1OC (stereo not given) | -11
Cc1nn(-c2ccccc2)c2sc(C(=O)N(CC(=O)NC(C)(C)C)Cc3ccco3)cc12 | -7
Cc1ccc(NC(=O)CSC2=C(C#N)C(c3ccc4c(c3)OCO4)C3=C(CCCC3=O)N2)c(C)c1 (stereo not given) | 5
COC(=O)c1ccc(Oc2cc(C)nc(SC)n2)cc1 | -71
CCOC(=O)C1CCN(Cc2ccc(O)c3ncccc23)CC1 | 77*
Cn1c(=O)c2cc(S(=O)(=O)NCCC(=O)NCCC3=CCCCC3)ccc2n(C)c1=O | 12
COc1cccc(N2CCN(c3ncnc4c3[nH]c3ccccc34)CC2C)c1 (stereo not given) | 85*
O=C(CCNc1ccccc1)c1ccc2c(c1)OCO2 | -62
Cn1c(=O)c2c(nc(CN3CCN(C(=O)c4ccco4)CC3)n2Cc2ccc(F)cc2)n(C)c1=O | -12
